D1 potentiator: human D1 dopamine receptor positive modulation; P21728; HEK293 TREx D1 cells, calcium flux, dopamine EC20 potentiation; potentiation, % at 10 µM; actives 0.036% (n = 360,000); in the data active means potentiation above about 30%
Target sequence (P21728 whole entry, looked up): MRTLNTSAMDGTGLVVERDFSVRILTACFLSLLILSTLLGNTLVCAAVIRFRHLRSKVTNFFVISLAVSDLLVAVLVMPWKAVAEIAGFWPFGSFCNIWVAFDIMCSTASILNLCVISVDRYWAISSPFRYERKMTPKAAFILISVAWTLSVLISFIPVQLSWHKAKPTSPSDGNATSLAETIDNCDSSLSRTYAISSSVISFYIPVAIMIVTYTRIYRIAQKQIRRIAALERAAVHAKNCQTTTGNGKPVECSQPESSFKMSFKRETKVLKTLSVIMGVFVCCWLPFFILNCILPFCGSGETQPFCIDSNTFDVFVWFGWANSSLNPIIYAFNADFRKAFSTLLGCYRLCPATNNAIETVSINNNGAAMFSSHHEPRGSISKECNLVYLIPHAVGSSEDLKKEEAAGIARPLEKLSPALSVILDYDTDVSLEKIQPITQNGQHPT
D1 ag: agonists of human D1 dopamine receptor | P21728 | actives 1% (n = 360,000) | AID 504660 | HEK293 T-REx D1 cells, calcium flux, agonist mode | activation, % at 2 µM
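Tetracycline-induced HEK293 TREx D1 cells, force-coupled to calcium signalling, were dye-loaded with a no-wash calcium kit. Compound was pin-added after a 10 s baseline. Fluorescence was read kinetically at 1 cycle/s for 180 s, with calcium rises flagged as agonism.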
TRHR enhancer: TRH receptor (human) allosteric enhancement | AID 493056 | actives 0.66% (n = 360,000) | enhancement, % at 2 µM | P34981 | TRHR cells, fluo-8 calcium fluorescence, EC20 TRH enhancement; in the data active means enhancement above about 30%
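TRHR-expressing cells loaded with fluo-8 calcium dye were read kinetically (ex 480/em 530) during compound addition, then stimulated with an EC20 of TRH (10 nM final). Enhancement of the Gq-mediated intracellular calcium response was scored.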
TRHR ag: TRH receptor (human) agonism; activation, % at 2 µM; TRHR cells, calcium flux fluo-8, FDSS agonist mode; P34981; actives 0.18% (n = 360,000)
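Agonist-mode FDSS calcium read (Ex 480/Em 530, 1 s cycles) in 1536-well TRHR cells with fluo-8 dye, after 10-cycle baseline and 23 nL compound addition; TRH at EC20 (10 nM final) added afterwards for the enhancer phase.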
D1 antag: human D1 dopamine receptor antagonism; P21728; HEK293 TREx D1 cells, calcium flux, dopamine EC80; stronger effect = lower value; activity change, negative = inhibition, % at 10 µM; actives 3.2% (n = 360,000); AID 504652; in the data active means activity change below about -30%
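Using tetracycline-induced force-coupled D1 Hek293 cells and a calcium dye, signals were followed for 180 s after compound, then for 180 s after EC80 dopamine, to detect inhibitors.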
Each line names hits and unclear results; the compound was inactive in the other large screens. Only some compounds are listed: those with a hit (about 4.7% of all), similar ones and a draw of the others. Unless noted, no stated cut-off is given here; in the data, active means activation above about 30%; inactive means the rest.

CC1=CC2=NC(=O)/C(=C/c3coc4ccc(Cl)cc4c3=O)C(=N)N2O1	D1 ag 231, TRHR ag 185
COc1ccc(OCCOc2ccc(S(=O)(=O)N3CCCC3)cc2[N+](=O)[O-])cc1	none
Cc1cc(C)c(NC(=O)COc2cccnc2[N+](=O)[O-])c(C)c1	none
CCN(CC)C(=O)c1ccc(-c2nnc(Nc3ccc(C(=O)N(C)C)cc3)c3ccccc23)cc1	D1 antag -92
CC(C)c1ccc(S(=O)(=O)c2nnn3c2nc(N2CCCCC2)c2sccc23)cc1	none
O=C(O)c1cc(-c2ccc3c(c2)OCO3)nc2ccc(Cl)cc12	TRHR enhancer 33.5
COc1ccc(C(=O)N/N=C/c2cccnc2)cc1	none
O=C(CN1C(=O)CCn2nc(-c3ccccc3)cc21)NCc1ccc(F)cc1	none
CCc1[nH]nc(C(=O)N2CCCC(N3CCN(c4ccccc4C)CC3)C2)c1C (stereo not drawn)	none
OC(CCCN1CCC(O)(c2ccc(Cl)cc2)CC1)c1ccc(F)cc1 (stereo not drawn)	D1 ag 31.8, D1 antag -36.8
CC(C)C(=O)Nc1cccc(NC(=O)c2cccc(Br)c2)c1	D1 antag -32
CN(C)CCCNC(=S)Nc1ccc(Oc2ccccc2)cc1	none
CC1(C(=O)NCc2ccc(Cl)c(Cl)c2)Oc2cccnc2NC1=O (stereo not drawn)	D1 ag 32
OC(CN1CCN(c2cccc(Cl)c2)CC1)c1ccc(F)cc1 (stereo not drawn)	none
COc1ccc(OCC(=O)NNC(=O)C(=O)N2CCCC2)cc1	none
C=CCNC(=O)c1sc(-c2ccccc2)nc1C	TRHR enhancer 39.3
Cc1ccc(C)c(Nc2c([N+](=O)[O-])ccc3nonc23)c1	D1 ag 108
CCCCCCCCNC1=CC(=O)CC(C)(C)C1	none
Cc1cc(=O)n2ccccc2c1C#N	none
COc1ccc(OC(C)C(=O)NCc2nc(-c3cccc(C)c3)no2)cc1 (stereo not drawn)	none
O=C(CNC(=O)c1ccc2ccccc2c1)OC(C(=O)Nc1cc(C(F)(F)F)ccc1Cl)c1ccccc1 (stereo not drawn)	none
CCc1nc(SCC(=O)N2CCCC2)c2ccccc2n1	none
CCOC(=O)c1c(NC(=S)NCc2ccccc2)sc2c1CCN(C(=O)OCC)C2	D1 antag -40.2
COc1cc(N)c(Cl)cc1NC(=O)c1ccccc1	D1 antag -55.0
CC1=CC(=O)C(C(C)C)=C/C1=N/OS(=O)(=O)c1ccccc1	D1 antag -31
CC(=O)Nc1ccc(NC(=O)CN2C(=O)CN(C)C(=O)c3ccccc32)cc1	none
CC1CCCC(NC(=O)c2cccc(S(=O)(=O)NCc3ccccc3)c2)C1C (stereo not drawn)	none (no result: D1 potentiator)
CCC(=O)NNc1nc2c(F)cccc2s1	none
COc1ccc(NC(=O)COC(=O)CNC(=O)c2cccs2)cc1Cl	D1 antag -34.3 (no result: D1 potentiator)
Cc1ccc(NC2=C(c3ccc(C(F)(F)F)cc3)C(=O)c3ccccc32)cc1C	none
Cc1ccc(S(=O)(=O)N(C)C)cc1NC(=O)COC(=O)c1ccc2ccccc2n1	D1 antag -55.2
Brc1ccccc1/C=N/Nc1ccc2ccccc2n1	none
Cn1c(=O)c2c(ncn2CC(O)CNc2ccc(Br)cc2)n(C)c1=O (stereo not drawn)	D1 antag -32
CCOC(=O)/C(C#N)=C/C=C1\C=Cc2ccccc2N1CC	none
Oc1c(C(c2ccc(F)cc2)N2CCOCC2)sc2nc(-c3ccco3)nn12 (stereo not drawn)	none (no result: D1 antag)
Cc1ccc(NC(=O)C2CCN(C(=O)OC(C)(C)C)CC2)cc1S(=O)(=O)N1CCCCC1	D1 antag -38.1
CCOc1ccccc1CN1CCN(Cc2[nH]c3ccccc3c2C)CC1CCO (stereo not drawn)	D1 ag 56
COc1ccccc1CNC(=O)c1cc(-c2ccccc2)n[nH]1	none
O=C(N/N=C/c1ccc([N+](=O)[O-])o1)c1ccc(NS(=O)(=O)c2cccs2)cc1	D1 antag -89
CCN(Cc1ccccc1)S(=O)(=O)c1ccc(C(=O)N(CCCN(C)C)c2nc3ccc(F)cc3s2)cc1	none
CSC(=Nc1cccc(C)c1)NC#N	none
COc1cc2c(C(=O)NCc3ccc4c(c3)OCO4)cn(C)c(=O)c2cc1OC	D1 antag -30.8
CCOc1ccccc1OCCCOc1ccc(C)cc1Cl	D1 antag -85.9
CCc1ccc(S(=O)(=O)c2cn(C)c3cc(F)c(F)cc3c2=O)cc1	none
Cc1oc2ccc(O)c(CN(C)Cc3ccccc3)c2c1C(=O)Nc1cccc(C(F)(F)F)c1	none
O=C(CCCN1Cc2ccccc2C1)c1ccc(F)cc1	D1 antag -71
O=C(c1ccc(COc2ccccc2Cl)o1)N1CCCC1	none
Cc1ccc(CSCCNC(=O)c2cccc([N+](=O)[O-])c2)cc1	D1 antag -43.0
Cc1cccc(C)c1NC(=O)c1c[nH]c2ccccc12	D1 antag -48.4
CC(CCc1ccc(O)cc1)NCc1ccc(Br)cc1 (stereo not drawn)	D1 ag 30.8
NC(=O)c1ccc(NCC2COc3ccccc3O2)c([N+](=O)[O-])c1 (stereo not drawn)	D1 antag -37.0
Cc1ccnc(NS(=O)(=O)c2ccc(N3C(=O)C4CCCCC4C3=O)cc2)n1 (stereo not drawn)	TRHR enhancer 37
COc1ccc(Cl)cc1NC(=O)C(=O)NCc1ccncc1	D1 antag -37.6
Cc1ccc(Nc2ccc(NCc3ccccc3)nn2)cc1C	D1 antag -43.6
CN1/C(=C\C=C2/SC(=S)NC2=O)C(C)(C)c2ccccc21	D1 ag 436, TRHR ag 83
C=CCc1ccccc1OCCSc1nc2ccc([N+](=O)[O-])cc2s1	none
COc1cnc(-c2ccccn2)nc1Sc1ccccc1Cl	D1 ag 32.3
OC(CN1CCN(c2cccc(Cl)c2)CC1)c1ccccc1 (stereo not drawn)	D1 antag -35
O=C(NNC(=S)Nc1ccccc1C(F)(F)F)C1CC1	D1 antag -37
CCCCC(=O)NC1CC(=O)N(c2ccc3c(c2)OCCO3)C1 (stereo not drawn)	none (no result: D1 antag)
CCOc1ccc(OCC(O)CNC2CCN(Cc3ccccc3)CC2)cc1 (stereo not drawn)	none
CC(/C=C/c1ccccc1)=N\Nc1ccccc1[N+](=O)[O-]	none
CCOC(=O)c1cccc(NC(=O)c2ncoc2-c2ccco2)c1	D1 antag -39

Bioassay records (PubChem BioAssay)
